Results: PubChem BioAssay (NCI)
About 83,000 compounds went through this panel and 20% of them were active in at least one assay; those are over-represented in the sample as a whole.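 In brief: 96-well plates, 48 h treatment, single concentration, percent growth endpoint.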 Values without a mark were called inactive. Calls of active or inactive are those of the source. The calls were made as follows: active = growth percent below 10; inactive = the rest.

Tests used:
Experiment in all cases: NCI-60 one-dose screen, 48 h (100 = growth as untreated, 0 = no growth, -100 = all killed)
SR leukemia = details: 10 µM unless noted
RPMI-8226 leukemia = details: 10 µM unless noted
OVCAR-8 ovarian = details: 10 µM unless noted
OVCAR-5 ovarian = details: 10 µM unless noted
OVCAR-4 ovarian = details: 10 µM unless noted
SK-OV-3 ovarian = details: 10 µM unless noted
IGROV1 ovarian = details: 10 µM unless noted
OVCAR-3 ovarian = details: 10 µM unless noted
HS 578T breast = details: 10 µM
NCI/ADR-RES ovarian = details: 10 µM unless noted
T-47D breast = details: 10 µM unless noted
BT-549 breast = details: 10 µM unless noted
MDA-MB-435 melanoma = details: 10 µM unless noted
SW-620 colon = details: 10 µM unless noted
MCF7 breast = details: 10 µM unless noted
HCT-116 colon = details: 10 µM unless noted
HCC-2998 colon = details: 10 µM unless noted
KM12 colon = details: 10 µM unless noted

SMILES | growth (SR leukemia) | growth (RPMI-8226 leukemia) | growth (OVCAR-8 ovarian) | growth (OVCAR-5 ovarian) | growth (OVCAR-4 ovarian) | growth (SK-OV-3 ovarian) | growth (IGROV1 ovarian) | growth (OVCAR-3 ovarian) | growth (HS 578T breast) | growth (NCI/ADR-RES ovarian) | growth (T-47D breast) | growth (BT-549 breast) | growth (MDA-MB-435 melanoma) | growth (SW-620 colon) | growth (MCF7 breast) | growth (HCT-116 colon) | growth (HCC-2998 colon) | growth (KM12 colon)
CN1CCN(Cc2ccc(NC(=O)c3cncc(C#Cc4cnc5cccnn45)c3)cc2C(F)(F)F)CC1 | 5.44% (active) | -20.1% (active) | 5.17% (active) | 12.7% | -21.7% (active) | 7.64% (active) | 5.12% (active) | 1.49% (active) | -17.3% (active) | 18.3% | 30.7% | 6.96% (active) | 1.81% (active) | -3.38% (active) | 3.61% (active) | 3.88% (active) | 9.55% (active) | -12.3% (active)
COC(=O)/C=C/c1cc(OC(C)=O)c2c(c1)[C@@H](C(=O)OC)[C@H](c1ccc(OC(C)=O)c(OC(C)=O)c1)O2 | 10.8% | 3.3% (active) | 11% | 20.6% | 30.4% | 36.4% | 12.2% | -21.9% (active) | 7.01% (active) | -5.91% (active) | 74.7% | 13.5% | -64.8% (active) | 15.7% | 15.6% | 6.38% (active) | 22.2% | 5.97% (active)
CC[C@H](Nc1nc(N)nc(C2CC2)c1C#N)c1nc2cccc(NCc3ccc(C(=O)NO)cc3)c2c(=O)n1-c1ccccc1 | -0.809% (active) | 4.07% (active) | 1.08% (active) | 14.8% | 8.75% (active) | -9.63% (active) | 2.3% (active) | 9.13% (active) | 13.5% | 45.8% | -5.53% (active) | 33.3% | 7.07% (active) | 11.6% | 4.25% (active) | -59.8% (active) | 0.531% (active) | 8.71% (active)
O=C(Nc1ccc(OS(=O)(=O)c2ccc(F)cc2)cc1)C12CC3CC(CC(C3)C1)C2 | 36.3% | 12.3% | 72.4% | 100% | 54.4% | 74.9% | 90.2% | 78.2% | 75.8% | 60.2% | 31.3% | 71.9% | 82.9% | 39.4% | 34% | 33.7% | 40.6% | 37.3%
CC(=O)c1cc(C(=O)c2ccc3c(c2)Sc2ccccc2N3)c2c(C)cccn12 | 12.8% | 15.7% | 18.8% | 45.4% | 47% | 25.1% | 34.1% | -27.5% (active) | 56.2% | 9.46% (active) | 58.1% | 18.2% | -26.9% (active) | 28.8% | 24.5% | 6.07% (active) | 22.8% | 11.8%
COc1ccc(-c2nc(-c3ccccc3OCc3ccccc3OC)nc(C)c2C(C)=O)cc1 | 78.8% | 73% | 86.9% | 94.1% | 94.9% | 96.1% | 89.7% | 102% | 72.8% | 83.7% | 61% | 98.4% | 90.4% | 67.5% | 83.8% | 66.4% | 86.2% | 64.4%
N=C(N)c1ccc(-c2ccc(-c3cc(Cl)cc(Cl)c3)o2)nc1 | -27.4% (active) | -45.2% (active) | -49.4% (active) | -62.3% (active) | -57.7% (active) | -86.5% (active) | -41.3% (active) | -95.2% (active) | 83.4% | -29.8% (active) | -66.1% (active) | 91.2% | -78.1% (active) | -82.7% (active) | -67.1% (active) | -74% (active) | -41.9% (active) | –
O=C1/C(=C\c2cccn2Cc2ccc(Cl)cc2)c2ccccc2N1c1c(Cl)cccc1Cl | 75.3% | 76.1% | 85.2% | 86.8% | 40.2% | 86.7% | 63% | 82.3% | 97.2% | 78.3% | 25.1% | 94.5% | 106% | 91.5% | 12.8% | 77% | 79.8% | 54.3%
Cc1ccc(NC(=O)Cn2nncc2CN2C(=O)CSC2=O)cc1C | 124% | 106% | 102% | 112% | 104% | 89.7% | 111% | 102% | 99.2% | 96.1% | 98.7% | 98.8% | 100% | 99.3% | 92% | 102% | 92.5% | 105%
FC(F)(F)c1ccc(/C=N/Nc2nnc3n2N=C(c2ccc(Cl)cc2)CS3)cc1 | 79.7% | 85.1% | 19.9% | 92.7% | 17.4% | 40.8% | 49.2% | 46.7% | 8.3% (active) | 47.4% | 65.5% | 58.2% | 70.8% | 77.6% | 61.2% | 32.8% | 98.7% | 76.9%
COc1cc2nccc(Oc3ccc(NC(=O)C4(C(=O)Nc5ccc(F)cc5)CC4)cc3)c2cc1Oc1ccc(N)cn1 | 11.9% | 48.5% | 47.1% | 40% | 29.9% | 61.3% | -24.1% (active) | 49.9% | 7.33% (active) | 73.8% | 5.99% (active) | 61.9% | 3.34% (active) | 36.8% | 9.52% (active) | 40.7% | 72% | 3.7% (active)
Cc1ccc(NC(=O)c2[nH]c(SCCN(C)C)nc2-c2ccc(F)cc2)cc1C#Cc1cnc2cccnn12 | -35.9% (active) | -6.17% (active) | -12.2% (active) | 11.6% | -59.2% (active) | 98.5% | 78.6% | 102% | 88.3% | 11.1% | 84.2% | 94.8% | 25.7% | 0.0547% (active) | 23.1% | -64.3% (active) | 96.3% | -6.46% (active)
Cc1ccc(-c2nc3ccccc3c(=O)n2/N=C/c2cccc3ccccc23)cc1 | 49.8% | 73.6% | 84.2% | 102% | 76.2% | 76.4% | 50.1% | 71.6% | 100% | 78.6% | 42.6% | 80.1% | 69.2% | 93.9% | 62.9% | 71.5% | 80.5% | 69.1%
COc1ccc(-c2nsc3c2NC(=O)CC3c2cccc(F)c2)cc1 (stereo not given) | 15.4% | 47.1% | 60.4% | 57% | 92.1% | 58.9% | 57.2% | 9.37% (active) | 79.1% | 22.8% | 33.7% | 50.3% | -34.1% (active) | 18% | 26.4% | 22.9% | 78.5% | 16.7%
CCCc1n(Cc2ccc3ccccc3n2)cc[n+]1Cc1ccc2ccccc2c1 | -0.784% (active) | -7.06% (active) | 10.8% | 5.17% (active) | 5.87% (active) | 0.843% (active) | 3.66% (active) | -4% (active) | 24.4% | 95.7% | -2.95% (active) | -3.95% (active) | -6.36% (active) | 15% | 2.91% (active) | 1.31% (active) | 12.5% | -4.46% (active)
CN(C)CCOc1nc2c3cccnc3cc(-c3cccc(Cl)c3)c2c2ncccc12 | 0.455% (active) | -21.6% (active) | 14.7% | 45.5% | 20.6% | 45% | 30.9% | 17.8% | 43.1% | 18.7% | 20.1% | 57.9% | -59.6% (active) | -44.3% (active) | -50% (active) | -81.3% (active) | -79.2% (active) | 14.2%
CCCNC(=S)N/N=C(\C)c1ccccn1 | 10% | 20% | 25.2% | 49.3% | 14.8% | 29.3% | 9.27% (active) | 41.4% | 32.9% | 11.5% | 37.2% | 32.4% | 49% | 33.4% | 6.77% (active) | 4.71% (active) | 44.2% | 32%
